Laboratory results as given in PubChem BioAssay (EPA / NIEHS).
Calls of active or inactive are those of the source. Rule for the calls: active = hit-call score of the fitted dose curve at least 0.9, where 1 is the maximum; inactive = score below 0.9.

Tests used:
[1] = read-out: urokinase plasminogen activator (uPA), PLAU (gene 5328); test: BSK_KF3CT_uPA: BioMAP Diversity Plus: KF3CT Assay for urokinase plasminogen activator (uPA) Biomarker Activity (AID 2283075); details: primary human keratinocytes with fibroblasts; actives raise or lower the signal
Procedure, shortened: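 ELISA read-out of uPA 24 h after dosing human skin keratinocytes co-cultured with foreskin fibroblasts. Signal change fitted both ways relative to DMSO; sulforhodamine B on parallel cultures marks overt cytotoxicity.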

CD40, CD40 (gene 958) [2] = test: BSK_LPS_CD40: BioMAP Diversity Plus: LPS Assay for CD40 Biomarker Activity (AID 2283076); details: primary human HUVEC with PBMC; actives raise or lower the signal
Procedure, shortened: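 HUVEC plus PBMC co-culture stimulated with LPS; CD40 quantified by ELISA 24 h after compound dosing. Fitting was bidirectional relative to DMSO. SRB staining of parallel cultures flagged overt cytotoxicity.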

[3] = read-out: E-selectin (Homo sapiens) (UniProt P16581); test: BSK_LPS_Eselectin: BioMAP Diversity Plus: LPS Assay for Eselectin Biomarker Activity (AID 2283077); details: primary human HUVEC with PBMC; actives raise or lower the signal
Procedure, shortened: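 Human umbilical vein endothelial cells co-cultured with PBMC under LPS stimulation; cell-surface E-selectin measured by ELISA 24 h after dosing. Change in either direction versus DMSO, with SRB total-protein staining in parallel cultures for cytotoxicity.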

[4] = read-out: Interleukin-8 (IL8), CXCL8 (gene 3576); test: BSK_LPS_IL8: BioMAP Diversity Plus: LPS Assay for Interleukin-8 (IL8) Biomarker Activity (AID 2283078); details: primary human HUVEC with PBMC; actives raise or lower the signal
Procedure, shortened: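 Human umbilical vein endothelial cells co-cultured with PBMC, LPS-stimulated, exposed to compound for 24 h. IL-8 quantified by ELISA; fitted in both directions against DMSO, with SRB total-protein staining of parallel cultures for cytotoxicity.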

[5] = BSK_LPS_SRB: Viability Assessment in the BioMAP Diversity Plus: LPS Assay (AID 2283079); details: primary human HUVEC with PBMC;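 note: total protein by sulforhodamine B absorbance as a cytotoxicity measure; measured one day after compound addition; fitted in both directions against DMSO so loss or gain of signal counts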
Procedure, shortened: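 Co-culture of human umbilical vein endothelial cells and PBMC, read 24 h after dosing. Total protein by 0.1% SRB staining after 10% TCA fixation, absorbance at 560 nm; bidirectional fit against DMSO.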

[6] = read-out: Interleukin-1 alpha (IL1a), IL1A (gene 3552); test: BSK_LPS_IL1a: BioMAP Diversity Plus: LPS Assay for Interleukin-1 alpha (IL1a) Biomarker Activity (AID 2283080); details: primary human HUVEC with PBMC; actives raise or lower the signal
Procedure, shortened: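 Human umbilical vein endothelial cells co-cultured with PBMC and stimulated with LPS; IL-1a measured by ELISA 24 h after dosing. Bidirectional fitting against DMSO; cytotoxicity checked by SRB staining in parallel cultures.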

[7] = read-out: Monocyte Chemoattractant Protein-1 (MCP1), CCL2 (gene 6347); test: BSK_LPS_MCP1: BioMAP Diversity Plus: LPS Assay for Monocyte Chemoattractant Protein-1 (MCP1) Biomarker Activity (AID 2283081); details: primary human HUVEC with PBMC; actives raise or lower the signal
Procedure, shortened: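 Human umbilical vein endothelial cells co-cultured with PBMC, LPS-stimulated; secreted MCP-1 measured by ELISA 24 h after compound addition. Bidirectional curve fitting against DMSO baseline; SRB total-protein staining in parallel cultures for cytotoxicity.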

[8] = BSK_LPS_PGE2: BioMAP Diversity Plus: LPS Assay for Prostaglandin E2 (PGE2) Biomarker Activity (AID 2283082); details: primary human HUVEC with PBMC; actives raise or lower the signal
Procedure, shortened: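 ELISA read-out of PGE2 from human umbilical vein endothelial cells co-cultured with peripheral blood mononuclear cells under LPS, 24 h post-dose. Gain or loss of signal scored relative to DMSO baseline.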

[9] = read-out: Tumor necrosis factor (Homo sapiens) (UniProt P01375); test: BSK_LPS_TNFa: BioMAP Diversity Plus: LPS Assay for Tumour Necrosis Factor alpha (TNFa) Biomarker Activity (AID 2283085); details: primary human HUVEC with PBMC; actives raise or lower the signal
Procedure, shortened: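 HUVEC/PBMC co-culture, LPS-stimulated; 24 h post-dose; TNFa by ELISA; gain or loss of signal fitted bidirectionally vs DMSO baseline.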

[10] = read-out: Vascular cell adhesion molecule 1 (VCAM1), VCAM1 (gene 7412); test: BSK_LPS_VCAM1: BioMAP Diversity Plus: LPS Assay for Vascular cell adhesion molecule 1 (VCAM1) Biomarker Activity (AID 2283086); details: primary human HUVEC with PBMC; actives raise or lower the signal
Procedure, shortened: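 ELISA read-out of VCAM-1 at 24 h post-dosing in an LPS-driven HUVEC/PBMC primary human co-culture; gain or loss of signal fitted bidirectionally against DMSO baseline. Cytotoxicity tracked in parallel cultures by SRB total-protein staining.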

CD38, CD38 (gene 952) = test: BSK_SAg_CD38: BioMAP Diversity Plus: SAg Assay for CD38 Biomarker Activity (AID 2283087); details: primary human HUVEC with PBMC; actives raise or lower the signal
Procedure, shortened: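 Measures CD38 on a human endothelial/PBMC co-culture driven by SEB and TSST-1, 24 h after compound exposure, using ELISA with fluorescence detection; DMSO defines baseline for bidirectional curve fitting.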

CD40, CD40 (gene 958) [11] = test: BSK_SAg_CD40: BioMAP Diversity Plus: SAg Assay for CD40 Biomarker Activity (AID 2283088); details: primary human HUVEC with PBMC; actives raise or lower the signal
Procedure, shortened: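 HUVEC plus PBMC co-culture, superantigen-activated, with CD40 read by ELISA 24 h after dosing. Curves fitted in both directions against DMSO. Overt cytotoxicity checked by parallel SRB total-protein staining.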

[12] = read-out: Monocyte Chemoattractant Protein-1 (MCP1), CCL2 (gene 6347); test: BSK_SAg_MCP1: BioMAP Diversity Plus: SAg Assay for Monocyte Chemoattractant Protein-1 (MCP1) Biomarker Activity (AID 2283090); details: primary human HUVEC with PBMC; actives raise or lower the signal
Procedure, shortened: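 Values derive from bidirectional fitting of ELISA-measured MCP1 against DMSO controls. Readings were taken 24 h after dosing human vascular endothelial cells co-cultured with peripheral blood mononuclear cells under superantigen stimulation.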

[13] = read-out: E-selectin (Homo sapiens) (UniProt P16581); test: BSK_SAg_Eselectin: BioMAP Diversity Plus: SAg Assay for Eselectin Biomarker Activity (AID 2283091); details: primary human HUVEC with PBMC; actives raise or lower the signal
Procedure, shortened: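 Human umbilical vein endothelial cells co-cultured with peripheral blood mononuclear cells, SAg system. E-selectin is measured by ELISA 24 h after dosing and fitted bidirectionally against DMSO. Cytotoxicity is checked by SRB staining of parallel cultures.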

[14] = read-out: Monokine induced gamma interferon (MIG), CXCL9 (gene 4283); test: BSK_SAg_MIG: BioMAP Diversity Plus: SAg Assay for Monokine induced gamma interferon (MIG) Biomarker Activity (AID 2283092); details: primary human HUVEC with PBMC; actives raise or lower the signal
Procedure, shortened: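 Measures CXCL9 protein by ELISA in a human vascular primary-cell co-culture (umbilical vein endothelium with PBMC) 24 h after chemical addition. Activity is scored up or down from the DMSO control.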

Measured: outcome

Sequence of E-selectin (Homo sapiens) (P16581 whole entry, looked up): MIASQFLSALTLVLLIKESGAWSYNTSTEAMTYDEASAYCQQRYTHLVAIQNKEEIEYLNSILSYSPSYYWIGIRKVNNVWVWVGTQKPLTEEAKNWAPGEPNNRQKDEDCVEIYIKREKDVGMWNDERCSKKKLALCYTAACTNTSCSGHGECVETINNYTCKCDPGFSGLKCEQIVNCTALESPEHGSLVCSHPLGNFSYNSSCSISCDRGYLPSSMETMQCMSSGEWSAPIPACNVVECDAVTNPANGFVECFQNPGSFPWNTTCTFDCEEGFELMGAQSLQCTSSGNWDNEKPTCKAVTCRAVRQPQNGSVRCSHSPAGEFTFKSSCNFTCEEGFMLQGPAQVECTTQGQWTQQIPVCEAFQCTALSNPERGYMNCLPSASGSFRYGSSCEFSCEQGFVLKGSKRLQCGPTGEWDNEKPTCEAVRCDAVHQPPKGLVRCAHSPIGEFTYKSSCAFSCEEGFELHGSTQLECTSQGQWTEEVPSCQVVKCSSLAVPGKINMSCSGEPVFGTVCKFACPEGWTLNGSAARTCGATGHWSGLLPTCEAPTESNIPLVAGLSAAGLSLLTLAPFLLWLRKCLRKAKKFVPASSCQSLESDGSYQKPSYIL
Sequence of Tumor necrosis factor (Homo sapiens) (P01375 whole entry, looked up): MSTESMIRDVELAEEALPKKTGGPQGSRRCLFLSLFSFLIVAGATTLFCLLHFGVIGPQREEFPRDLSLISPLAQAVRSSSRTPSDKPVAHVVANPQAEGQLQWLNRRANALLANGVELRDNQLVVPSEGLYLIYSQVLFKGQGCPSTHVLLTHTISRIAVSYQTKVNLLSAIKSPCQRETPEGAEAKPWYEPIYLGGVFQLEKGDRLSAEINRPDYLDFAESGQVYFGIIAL

CCCC[N+](CCCC)(CCCC)CCCC
inactive: all assays above
